CIT2-GFP yeast – modulators of TOR pathway CIT2-GFP in S. cerevisiae; S. cerevisiae CIT2-GFP strain, flow cytometry, 3 h; 100 means same as DMSO wells; GFP response vs DMSO, % at 10 µM; 320,000 compounds, 0.065% hits; AID 2029;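 active = GFP response relative to DMSO above a set limit, near the screen mean plus 3 SD, cut at about 150% in these data; inconclusive = Fewer than 70 cells measured for a yeast strain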;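 also: ratio of well median GFP fluorescence to mean of DMSO wells on the plate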
MEP2 TOR yeast – alters MEP2-GFP fluorescence in TOR pathway yeast screen; S. cerevisiae MEP2-GFP strain, flow cytometry GFP, 3 h; 100% = DMSO control level; GFP response vs DMSO, % at 10 µM; 330,000 compounds, 0.51% hits; AID 2016;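 active = GFP response versus DMSO above a set limit, roughly screen mean plus 3 SD, cut at about 180% in these data; inconclusive = fewer than 70 cells counted for a yeast strain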;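 also: median GFP fluorescence of the barcode-gated MEP2-GFP cells per well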
LAP4 TOR yeast – alters LAP4-GFP fluorescence in TOR pathway yeast screen; S. cerevisiae LAP4-GFP multiplex, flow cytometry GFP, 3 h; median GFP as percent of DMSO wells; GFP response vs DMSO, % at 10 µM; 320,000 compounds, 0.34% hits; AID 2023;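 active = GFP response vs DMSO above a set limit, about the screen mean plus 3 SD, cut at about 150% in these data; inconclusive = under 70 cell events counted for the yeast strain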
Efflux pump mplx – inhibitors of Candida antifungal efflux pumps expressed in yeast | inhibition, % at 10 µM | S. cerevisiae Candida pump triplex, Nile Red efflux | 330,000 compounds, 0.44% hits;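 active = plate passing quality check with inhibition over a set limit, or well fluorescence over plate mean plus 4 SD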;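 also: Nile Red retained in pooled yeast measured as flow cytometry median fluorescence; 0% = buffer negative control and 100% = Enniatin B positive control; higher means more Nile Red kept so more efflux inhibition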
RPL19A TOR yeast – alters RPL19A-GFP fluorescence in TOR pathway yeast screen; percent response vs DMSO, % at 10 µM; S. cerevisiae RPL19A-GFP strain, flow cytometry, 3 h; stronger effect = lower value; 330,000 compounds, 0.3% hits; AID 2025;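 active = percent response vs DMSO below 50%; inconclusive = fewer than 70 events counted for the yeast strain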;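 also: median channel GFP fluorescence of the barcoded RPL19A-GFP strain; ratio of sample median GFP to plate DMSO average so 100% = DMSO; lower means less RPL19A-GFP as with rapamycin TOR inhibition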
AGP1-GFP MLPCN – modulators of TOR pathway AGP1-GFP in S. cerevisiae | 320,000 compounds, 0.02% hits | GFP response vs DMSO, % at 10 µM | S. cerevisiae AGP1-GFP multiplex flow cytometry, 3 h; GFP as percent of DMSO wells | AID 2066;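 active = GFP response relative to DMSO above a set limit, near screen average plus 3 SD, cut at about 150% in these data; inconclusive = fewer than 70 cells counted for the yeast strain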;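 also: median GFP channel fluorescence of the gated AGP1 strain per well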
The depositor's hits bear a star; ? = inconclusive; · = no result shown; [ ] = another dose, or the depositor's remark. Hits are enriched below; roughly 1.3% of the tested compounds scored in any of these assays.

SMILES	CIT2-GFP yeast	MEP2 TOR yeast	LAP4 TOR yeast	Efflux pump mplx	RPL19A TOR yeast	AGP1-GFP MLPCN
CCOC(=O)c1c(N)c(C#N)c2n1CCCC2	107	101	104	0	103	110
CCOCCCN(C)C1CCN(C(=O)c2oc3ccccc3c2NC(=O)c2ccc(F)cc2)CC1	?	168	66	0	16*[may fluoresce violet]	?
COc1cccc(-c2ncc3ccccc3c2COC(=O)c2ccc(Br)cc2)c1	84	85	112	0	93	95
COc1ccc(CCN2C(=O)c3cccnc3C2=O)cc1OC	101	95	93	0	96	99
Cc1nc(C(C)NC(=O)c2cc(COc3ccc(C)c(C)c3)on2)c(C)s1 (stereo not given)	?	147	71	0	17*[may fluoresce violet]	?
Cc1ccc(OCCN2CCN(C(=O)CCC(=O)Nc3nnc(CC(C)C)s3)CC2)cc1	?	355*[may fluoresce violet]	77	0	43*[may fluoresce violet]	?
C=C1C(=O)C=C2CN(C(=O)c3ccccc3)[C@@](Cc3ccc(F)cc3)(C(=O)OC)[C@@H]12	87	90	173*	0	102	81
Cc1cccn2c(=O)c3cc(C(=O)NCc4ccco4)c(=N)n(CCc4ccccc4)c3nc12	92	126	97	0	83	29
Cc1ccc(NC(=O)Nc2c(C)n(C)n(-c3ccccc3)c2=O)cc1	115	119	98	0	109	98
NC(=O)c1ccc[n+](Cc2ccc(-c3ccccc3)cc2)c1	89	91	88	0	86	91
O=C1OC2(c3ccccc31)c1cc(I)c(O)c(I)c1Oc1c2cc(I)c(O)c1I	169*	257*	243*	0	119	90
COc1ccc(C2CC(c3ccccc3)=NN2S(=O)(=O)c2ccccc2)cc1 (stereo not given)	131	235*	191*	0	108	97
CCC1C(=O)N(c2nc(C)cc(C)n2)N=C1C (stereo not given)	?	180*[may fluoresce violet]	97	0	15*[may fluoresce violet]	?
COc1ccc(S(=O)(=O)Nc2cccc3c2O[C@H](CN(C)C)[C@@H](C)CN([C@H](C)CO)C3=O)cc1	·	·	·	0	·	·
CC(C)Oc1ccccc1C1CC(=O)Nc2cc3c(cc21)OCCO3 (stereo not given)	95	104	98	0	101	97
Cc1ccc(CN2C(=O)CCC2C(=O)NCCc2ccccc2)cc1 (stereo not given)	104	110	100	0	104	101
O=C(NCC(=O)N1CCN(Cc2ccccc2)CC1)c1cc(Cl)cc([N+](=O)[O-])c1	98	90	103	0	96	100
O=C(Nc1ccon1)Nc1ccc(F)cc1F	97	99	83	0	104	92
COc1ccc(Nc2nc(-c3sc(N)nc3C)cs2)cc1	?	213*[may fluoresce violet]	?	0	40*[may fluoresce violet]	?
CCOc1ccc(NC(=O)C2CCCN(c3c(CC)c(C)nc4ncnn34)C2)cc1 (stereo not given)	?	214*[may fluoresce violet]	79	0	51	15
O=C(/C=C/c1cccc(Cl)c1)c1ccc([N+](=O)[O-])o1	?	202*[may fluoresce violet]	135	0	58	15
Cc1cccn2c(=O)c3cc(C(N)=S)c(=N)n(CCCN4CCOCC4)c3nc12	103	146	101	0	25*	96
Cn1c2ccc(F)cc2c2nc3ccccc3nc21	104	103	77	0	100	95
COC(=O)c1cc(NC(=O)c2c(Cl)nc3sccn23)cc(C(=O)OC)c1	90	188*	84	0	95	101
COc1ccc(CC(=O)OCC(=O)NC2CC2)cc1	94	100	111	0	101	101
SMILES	CIT2-GFP yeast	MEP2 TOR yeast	LAP4 TOR yeast	Efflux pump mplx	RPL19A TOR yeast	AGP1-GFP MLPCN
CCOc1ccc(-n2c(-c3ccccc3)nnc2-c2ccccc2)cc1	?	252*[may fluoresce violet]	79	0	45*[may fluoresce violet]	·
O=C(Nc1c(C(=O)N2CCOCC2)cnn1-c1ccccc1)c1cccc(F)c1	106	92	97	0	100	100
COCCn1c(SCC(=O)NC(=O)NCc2ccccc2)nc2ccccc2c1=O	103	105	103	0	100	100
Cc1ccc(CNS(=O)(=O)c2ccc(CN3C(=O)c4cccnc4C3=O)cc2)o1	?	127	82	0	27*[may fluoresce violet]	?
CC1CCCN(CCCNC(=O)C2CCN(S(=O)(=O)N3CCC4(CC3)OCCO4)CC2)C1 (stereo not given)	105	120	86	0	47*	18
COc1cc(C(=O)NC2CC(C)(C)Cc3c2cnn3-c2ccccc2)cc(OC)c1OC (stereo not given)	97	94	89	0	98	97
O=C(O)C(c1ccccc1)N1C(=O)/C(=C/c2cccs2)SC1=S (stereo not given)	100	94	105	0	99	100
COc1ccc(CC(NC(C)=O)C(=O)NC2CCN(c3nnnn3-c3ccccc3)CC2)cc1 (stereo not given)	?	205*[may fluoresce violet]	92	0	30*[may fluoresce violet]	?
COC(=O)N/N=C/c1cc(C)n(-c2cccc3ccccc23)c1C	?	144	75	0	44*[may fluoresce violet]	19
CCn1c(O)c(N=NC(=O)CNc2cccc(C)c2)c2ccccc21	?	525*[may fluoresce violet]	90	0	74	15
CCOc1cc(C2C3=C(CCCC3=O)N(CC(=O)O)C3=C2C(=O)CCC3)ccc1OC	88	88	78	0	94	86
CCNC(=O)C(C)Sc1ccc(Cl)cc1 (stereo not given)	?	351*[may fluoresce violet]	88	0	48*[may fluoresce violet]	?
N#C/C(=C\c1ccc(N2CCOCC2)o1)c1ccccc1	91	111	121	0	100	89
Cc1cccc(C)c1NC(=O)C1CCCNC1 (stereo not given)	?	253*[may fluoresce violet]	129	0	20*[may fluoresce violet]	?
C[C@]12C=CC(=O)C=C1CCC1C2CC[C@@]2(C)C1CCC21OCCO1 (stereo not given in full)	105	91	89	0	98	94
COC(=O)CN1CCN(C(=O)c2ccco2)CC1	91	100	79	1	101	92
CCOc1ccccc1NC1=C(Cl)C(=O)N(c2ccc(OC)cc2)C1=O	97	99	103	0	100	94
COc1ccc(OCc2nnc(SCC(=O)N3CCCc4ccccc43)n2-c2ccc(C)cc2)cc1	?	214*[may fluoresce violet]	96	0	66	21
CCCc1cc(=O)oc2cc(C)cc(OCC(=O)Nc3ccc(CN4CCOCC4)cc3)c12	?	271*[may fluoresce violet]	61	1	28*[may fluoresce violet]	?

Screens from PubChem.
